From PubChem BioAssay come the findings set out here.

SMILES strings stand for the structures. The source made the active and inactive calls. Unless noted, how the calls were made is not given here.

The test system of experiment [1] is XIP peptide (Xip251-270) binding. Description: small-molecule binders of XIP peptide, primary screen, biochemical, small-molecule microarray, fluorescence 635/667 nm, 0.1 µg/mL protein (AID 1182). As to conditions: fluorescent protein binding, 635 nm, higher = more signal, called active from +8 up or from −8 down.
In a further experiment the test system is XIP peptide (Xip251-270). Put plainly: small-molecule binders of XIP peptide, primary screen, biochemical, small-molecule microarray, fluorescence 635/667 nm, 0.5 µg/mL protein (AID 1183). As to conditions: small-molecule microarray binding, fluorescence 635 nm; higher = more signal.
A short description of experiment [2]: Plasmodium falciparum growth inhibition, primary screen, strain 3D7, DAPI fluorescence, 100 nL (AID 1184).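 Further: parasites grown inside human red blood cells in medium with human serum.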 Particulars: P. falciparum 3D7 growth, 3 d, higher = more signal.
Experiment [3] concerns the target Homeobox protein Hox-A13 (Mus musculus) (UniProt Q62424). Put plainly: inhibitors of HoxA13-DNA binding, primary screen, biochemical, fluorescence polarization, labeled oligonucleotide (AID 1185). As to conditions: 15 min, higher = more signal, called active from +8 up or from −8 down. A general note: In fluorescence polarisation assays a small probe gives low polarisation when free and higher when bound to something large.

Experiment [4] is described as follows: inhibitors of hydroxyurea-induced Chk1 phosphorylation, primary screen, imaging, HeLa, phospho-Chk1 antibody, percent positive cells (AID 1186). Particulars: hydroxyurea-induced phospho-Chk1 immunofluorescence imaging, higher = more signal.
Experiment [5] can be described thus: inhibitors of hydroxyurea-induced Chk1 phosphorylation, primary screen, imaging, HeLa, phospho-Chk1 nuclear intensity (AID 1187). Particulars: hydroxyurea-induced phospho-Chk1 immunofluorescence imaging, higher = more signal.

Sequence of Homeobox protein Hox-A13 (Mus musculus) (Q62424 whole entry, looked up): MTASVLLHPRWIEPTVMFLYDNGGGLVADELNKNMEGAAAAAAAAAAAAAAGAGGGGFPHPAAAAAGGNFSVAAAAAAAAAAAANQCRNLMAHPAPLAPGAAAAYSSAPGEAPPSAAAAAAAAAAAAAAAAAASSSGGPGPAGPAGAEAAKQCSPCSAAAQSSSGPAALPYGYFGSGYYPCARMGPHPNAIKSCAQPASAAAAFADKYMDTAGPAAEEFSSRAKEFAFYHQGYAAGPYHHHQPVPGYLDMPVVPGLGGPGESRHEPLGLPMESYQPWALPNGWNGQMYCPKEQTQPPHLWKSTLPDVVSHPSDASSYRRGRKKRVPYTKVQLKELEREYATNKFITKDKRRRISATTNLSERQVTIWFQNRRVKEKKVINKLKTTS

As to `C=C(C(=O)CC[C@H](OC(C)=O)c1ccc(OCCO)cc1)C(C)C`, the composite z-score in experiment [1] was 0.0512 (inactive); with XIP peptide (Xip251-270), 0.601. The z-score in experiment [2] is -2.57; in experiment [3], -3.14 (inactive); in experiment [4], 0.772 (inactive); in experiment [5], -0.0365 (inactive).
With `[N-]=[N+]=NCc1ccccc1C[C@]1(C(=O)NCC(O)CO)N=C(c2ccc(OCCCO)cc2)O[C@H]1c1ccccc1N=[N+]=[N-]` (stereo partly specified), the composite z-score is -0.188 (inactive) in experiment [1] and 0.0926 in the experiment with XIP peptide (Xip251-270). The z-score in experiment [2] was -2.25; in experiment [3] it was -3.25 (inactive); in experiment [4], -0.985 (inactive); in experiment [5], -1.52 (inactive).
As for `CCCNC(=O)[C@@]1(c2ccc([N+](=O)[O-])cc2)CC(=O)N(CC23CC4CC(CC(C4)C2)C3)[C@@H]1c1ccc(CO)cc1`, the composite z-score in experiment [1] is 0.462 (inactive); in the experiment with XIP peptide (Xip251-270) it was 0.424. Further, the z-score in experiment [2] was 0.0816; in experiment [3] it was -4.89 (inactive); in experiment [4], -0.29 (inactive); in experiment [5] it was -0.683 (inactive).
Consider `N#Cc1ccc(NN2C(C(O)c3cccs3)C=CC3C(=O)N(c4ccccc4)C(=O)C32)cc1` (stereo unspecified), for which the composite z-score is 0.529 (inactive) in experiment [1] and 0.477 with XIP peptide (Xip251-270). The z-score in experiment [2] was 0.407; in experiment [3], -2.34 (inactive); in experiment [4] it was 0.0213 (inactive); in experiment [5] it was -0.548 (inactive).
As for `CCOC(=O)C1=C[C@@H](CC)N(S(=O)(=O)c2ccc(C)cc2)[C@H]1c1ccccc1`, the composite z-score is 0.54 (inactive) in experiment [1] and 0.208 in the experiment with XIP peptide (Xip251-270). The z-score in experiment [2] was -1.81; in experiment [3], -2.63 (inactive); in experiment [4], 0.553 (inactive); in experiment [5] it was 0.54 (inactive).
For `COCCOC(=O)N1C(=O)[C@@]2(c3cc(C#CCCO)ccc31)[C@H](c1ccc(O)cc1)N1[C@H](c3ccccc3)[C@H](c3ccccc3)OC(=O)[C@H]1[C@@H]2C(N)=O`, the results for the composite z-score (in experiment [1]; with XIP peptide (Xip251-270)) were 0.599 (inactive) and 0.77, respectively. For the same molecule, the z-score is -0.662 in experiment [2], -5.33 (inactive) in experiment [3], -0.296 (inactive) in experiment [4] and -0.841 (inactive) in experiment [5].
Consider `CCCCC=C[C@@H](NC(=O)c1ccco1)c1ccccc1`, for which the composite z-score in experiment [1] is 0.193 (inactive); in the experiment with XIP peptide (Xip251-270), 0.511. Further, the z-score in experiment [2] was -1.19; in experiment [3], -0.806 (inactive); in experiment [4], -0.164 (inactive); in experiment [5], -0.7 (inactive).
On to `COCCOC(=O)N1C(=O)[C@@]2(c3cc(C#CCCO)ccc31)[C@H](c1ccccc1OCCO)N1[C@H](c3ccccc3)[C@H](c3ccccc3)OC(=O)[C@H]1[C@@H]2C(=O)N1CCN(c2ncccn2)CC1`, for which the composite z-score in experiment [1] is 0.377 (inactive); in the experiment with XIP peptide (Xip251-270) it was 0.783. The z-score was -1.89 in experiment [2], -1.16 (inactive) in experiment [3], -0.0825 (inactive) in experiment [4] and -0.157 (inactive) in experiment [5].
Take `COc1cc2c(cc1O)C(C)N(Cc1cccc(OC(F)(F)F)c1)CC2` (stereo unspecified): the composite z-score in experiment [1] was 0.714 (inactive); in the experiment on XIP peptide (Xip251-270), 0.907. In addition, the z-score was -2.03 in experiment [2], -3.46 (inactive) in experiment [3], 0.0708 (inactive) in experiment [4] and -0.033 (inactive) in experiment [5].
As for `CC(C)C(O)C1C=CC2C(=O)N(c3ccccc3)C(=O)C2N1Nc1ccc(C#N)cc1` (stereo unspecified), the composite z-score was 0.613 (inactive) in experiment [1] and 0.748 in the experiment with XIP peptide (Xip251-270). Further, the z-score is 0.207 in experiment [2], -2.61 (inactive) in experiment [3], -0.877 (inactive) in experiment [4] and -0.419 (inactive) in experiment [5].
As to `CCOC(=O)C[C@H]1[C@H](OC(=O)Cc2ccc3c(c2)OCO3)[C@@H](NC(=O)C2CCCCC2)c2cc(OCCCO)ccc2N1C(=O)Cc1ccc(OC)cc1`, the composite z-score is -0.219 (inactive) in experiment [1] and 0.128 with XIP peptide (Xip251-270). Further, the z-score was -0.383 in experiment [2], -2 (inactive) in experiment [3], -0.585 (inactive) in experiment [4] and -0.868 (inactive) in experiment [5].
Turning to `C=C[C@@H](COC(C)=O)N(Cc1ccc([N+](=O)[O-])cc1)S(=O)(=O)c1ccc(Br)cc1`, the composite z-score was 0.13 (inactive) in experiment [1] and 0.656 in the experiment with XIP peptide (Xip251-270). Moreover, the z-score in experiment [2] is 0.242; in experiment [3] it was -3.25 (inactive); in experiment [4], -0.617 (inactive); in experiment [5] it was -0.411 (inactive).
In the case of `COCCOC(=O)N1C(=O)[C@@]2(c3cc(C#CC4=CCCCC4)ccc31)[C@H](C(=O)N1CCc3cc(OC)c(OC)cc3C1)[C@H]1C(=O)O[C@H](c3ccccc3)[C@H](c3ccccc3)N1[C@@H]2c1ccccc1OCCO`, the composite z-score in experiment [1] is 0.0851 (inactive); in the experiment with XIP peptide (Xip251-270), 0.544. Also, the z-score was -2.23 in experiment [2], 2.24 (inactive) in experiment [3], -0.0513 (inactive) in experiment [4] and 0.226 (inactive) in experiment [5].
Regarding `C=C(COC)C(=O)CC[C@@H](OC(=O)c1cccnc1)c1ccc(CO)o1`, the composite z-score in experiment [1] was 0.457 (inactive); in the experiment on XIP peptide (Xip251-270), 0.496. Further, the z-score in experiment [2] is -0.469; in experiment [3] it was -4.3 (inactive); in experiment [4], 0.201 (inactive); in experiment [5], 0.679 (inactive).
On to `C=CC(=C)C1=CCO[C@@H]1[C@H]1CCCN1S(=O)(=O)c1ccccc1[N+](=O)[O-]`, for which the results for the composite z-score (in experiment [1]; with XIP peptide (Xip251-270)) were 0.162 (inactive) and 0.281, respectively. Also, the z-score is -1.51 in experiment [2], -2.41 (inactive) in experiment [3], -0.0283 (inactive) in experiment [4] and 0.0588 (inactive) in experiment [5].
Turning to `COc1c(C)cc(-c2cc3c(c(-c4ccc(Oc5ccccc5)cc4)n2)[Si](C(C)C)(C(C)C)OC3)cc1C`, the composite z-score in experiment [1] is -0.631 (inactive); in the experiment with XIP peptide (Xip251-270), -0.466. Besides, the z-score in experiment [2] was -0.898; in experiment [3], -0.746 (inactive); in experiment [4], 0.621 (inactive); in experiment [5], 0.37 (inactive).
As for `C[C@]1(C(=O)NCc2ccccc2)c2ccccc2C(=O)N(Cc2ccc(OC(F)(F)F)cc2)[C@H]1c1ccc(CO)cc1`, the figures for the composite z-score (in experiment [1]; with XIP peptide (Xip251-270)) were 0.379 (inactive) and 0.317, respectively. In addition, the z-score is -2.01 in experiment [2], -3.67 (inactive) in experiment [3], -0.347 (inactive) in experiment [4] and -0.341 (inactive) in experiment [5].
In the case of `COCCOC(=O)N1C(=O)[C@@]2(c3ccccc31)[C@H](c1ccc(O)cc1)N1[C@H](c3ccccc3)[C@H](c3ccccc3)OC(=O)[C@H]1[C@@H]2C(=O)N1CCc2cc(OC)c(OC)cc2C1`, the composite z-score was 1.46 (inactive) in experiment [1] and 0.794 with XIP peptide (Xip251-270). In addition, the z-score was -1.27 in experiment [2], -1.87 (inactive) in experiment [3], 0.043 (inactive) in experiment [4] and 0.361 (inactive) in experiment [5].
Take `CC(C)C(=C=CC[C@@H](O)c1ccccc1OCCO)C[C@@H](O)c1ccccn1`: the results for the composite z-score (in experiment [1]; in the experiment on XIP peptide (Xip251-270)) were 2.26 (inactive) and 0.499, respectively. Besides, the z-score was -1.35 in experiment [2], -4.89 (inactive) in experiment [3], 0.0231 (inactive) in experiment [4] and 0.215 (inactive) in experiment [5].
On to `Cc1ccc(S[C@]2(C(=O)NCc3ccccc3)CC(=O)N(Cc3ccccc3)[C@@H]2c2ccc(CO)cc2)cc1`, for which the composite z-score in experiment [1] is 0.824 (inactive); with XIP peptide (Xip251-270), 0.849. Also, the z-score in experiment [2] was 0.101; in experiment [3] it was -2.39 (inactive); in experiment [4], -0.0397 (inactive); in experiment [5], 0.377 (inactive).
As to `Cc1cc(C)c(C(O)C2C=CC3C(=O)N(c4ccccc4)C(=O)C3N2Nc2ccc(C#N)cc2)c(C)c1` (stereo unspecified), the composite z-score in experiment [1] was 1.69 (inactive); with XIP peptide (Xip251-270), 0.432. In addition, the z-score in experiment [2] was -0.558; in experiment [3], 0.783 (inactive); in experiment [4] it was 0.0661 (inactive); in experiment [5], 0.0947 (inactive).
